Test results as given in PubChem BioAssay (NCI).
This is part of a sample that, as a whole, favours compounds with a hit. Of some 79,000 tested, about 15% had one in any assay. The source made the active and inactive calls. Cut-off read from the data, not from the text of the source: active = growth inhibition above about 70%; inactive = the rest.

How the values were obtained:
[1] = NCI Yeast Anticancer Drug Screen. Data for the rad52 strain (AID 147);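 note: 0% = growth of vehicle-treated control cultures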; details: S. cerevisiae rad52 mutant growth inhibition, active compounds read high
Procedure, shortened: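 Growth of repair-deficient yeast cells was compared between compound-treated and vehicle-treated cultures to give percent inhibition.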

[2] = NCI Yeast Anticancer Drug Screen. Data for the wt1 strain (AID 149);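 note: 0% = growth of vehicle-treated wt1 cultures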; details: S. cerevisiae wt1 strain (SPY 50644) growth inhibition, active compounds read high
Procedure, shortened: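 wt1 strain grown with compound or vehicle; inhibition taken from the growth difference.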

[3] = NCI Yeast Anticancer Drug Screen. Data for the rad50EPP+ strain (AID 151);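 note: 0% = growth of vehicle-treated control cultures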; details: S. cerevisiae rad50 mutant strain, active compounds read high
Procedure, shortened: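 Measured: growth inhibition of rad50EPP+ yeast. Reference: vehicle-treated controls. Screen uses strains with defined genetic alterations in DNA damage repair or cell cycle control.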

[4] = NCI Yeast Anticancer Drug Screen. Data for the rad50 strain (AID 155);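 note: 0% = growth of vehicle-only cultures of the same strain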; details: S. cerevisiae rad50 strain growth inhibition, active compounds read high
Procedure, shortened: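 DNA repair mutant yeast, compound exposure, growth read-out; inhibition is taken relative to vehicle.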

[5] = NCI Yeast Anticancer Drug Screen. Data for the mec2-1 strain (AID 157); details: S. cerevisiae mec2-1 strain, active compounds read high
Procedure, shortened: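 Compounds were applied to mec2-1 yeast cells. Their growth was then compared with that of vehicle-treated cultures to give growth inhibition.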

[6] = NCI Yeast Anticancer Drug Screen. Data for the rad14 strain (AID 159);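 note: 0% = growth of vehicle-treated control cultures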; details: S. cerevisiae rad14 strain growth inhibition, active compounds read high
Procedure, shortened: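 DNA repair-defective yeast, compound-exposed; % growth inhibition derived by comparison with vehicle-treated controls.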

[7] = NCI Yeast Anticancer Drug Screen. Data for the sgs1 mgt1 strain (AID 161);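 note: 0% = growth of cultures given vehicle only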; details: S. cerevisiae sgs1 mgt1 strain, active compounds read high
Procedure, shortened: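 Yeast cells carrying a defined DNA-repair defect were exposed to test compounds. Growth inhibition was measured relative to vehicle-treated controls.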

[8] = NCI Yeast Anticancer Drug Screen. Data for the CLN2oe strain (AID 163);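 note: 0% = growth of vehicle-only control cultures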; details: S. cerevisiae CLN2oe strain, active compounds read high
Procedure, shortened: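 Cells of an engineered yeast line with disturbed cell-cycle regulation are treated with compound. Inhibition of growth is then calculated relative to the vehicle-treated reference.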

[9] = NCI Yeast Anticancer Drug Screen. Data for the cln2 rad14 strain (AID 165);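 note: 0% = growth equal to vehicle treated cultures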; details: S. cerevisiae cln2 rad14 strain, active compounds read high
Procedure, shortened: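 Strain: cln2 rad14 yeast, altered in cell cycle control and DNA damage repair. Read-out: growth inhibition vs vehicle.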

[10] = NCI Yeast Anticancer Drug Screen. Data for the bub3 strain (AID 167); details: S. cerevisiae bub3 mutant strain, active compounds read high
Procedure, shortened: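 In this screen, a yeast mutant lacking normal mitotic checkpoint function is challenged with compound. Relative growth versus vehicle gives the inhibition value.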

[11] = NCI Yeast Anticancer Drug Screen. Data for the wt2 strain (AID 169);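 note: 0% = growth of vehicle-treated yeast cultures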; details: S. cerevisiae wt2 strain growth inhibition, active compounds read high
Procedure, shortened: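 Growth of compound-treated yeast is measured and expressed as inhibition relative to vehicle-only controls.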

[12] = NCI Yeast Anticancer Drug Screen. Data for the sgs1 strain (AID 173);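 note: 0% = growth of vehicle-only control cultures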; details: S. cerevisiae sgs1 mutant, active compounds read high
Procedure, shortened: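 Strain with an altered DNA repair or cell cycle pathway exposed to compound. Growth then measured. Value = inhibition versus vehicle control.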

[13] = NCI Yeast Anticancer Drug Screen. Data for the mlh1 rad18 strain (AID 175); details: S. cerevisiae mlh1 rad18 strain growth inhibition, active compounds read high
Procedure, shortened: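 A repair-deficient yeast strain is exposed to test compound, and growth is scored relative to vehicle-treated controls.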

[14] = NCI Yeast Anticancer Drug Screen. Data for the rad18 strain (AID 177); details: S. cerevisiae rad18 mutant growth inhibition, active compounds read high
Procedure, shortened: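 DNA-repair-defective yeast; compound treatment; growth inhibition scored against vehicle.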

[15] = NCI Yeast Anticancer Drug Screen. Data for the mlh1 strain (AID 171);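 note: 0% = growth of vehicle-treated control cultures of the same strain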; details: S. cerevisiae mlh1 strain growth inhibition, active compounds read high
Procedure, shortened: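 Test agents were incubated with yeast bearing a defined DNA damage repair or cell cycle control alteration; values are growth inhibition normalised to vehicle-treated cultures.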

[16] = at 5.0 µM (retest, dose inferred, filed as 0.5)
[17] = at 50.0 µM (retest, dose inferred, filed as 5.0)

Measured: growth inhibition

CCCCCCSc1nc(COC(=O)NC)c(COC(=O)NC)n1C
inactive: [1]; at 1.2 µM -1% | [1]; at 3.7 µM 0% | [1]; at 11.0 µM -2% | [1]; at 33.0 µM 25% | [2]; at 1.2 µM -1% | [2]; at 3.7 µM -2% | [2]; at 11.0 µM -2% | [2]; at 33.0 µM 6% | [3]; at 1.2 µM -3% | [3]; at 3.7 µM -6% | [3]; at 11.0 µM -6% | [3]; at 33.0 µM 5% | [4]; at 1.2 µM 0% | [4]; at 3.7 µM -48% | [4]; [16] 0% | [4]; at 11.0 µM 20% | [4]; at 33.0 µM 54% | [4]; at 50.0 µM 49.6% | [5]; at 1.2 µM -1% | [5]; at 3.7 µM 2% | [5]; [16] 0% | [5]; at 11.0 µM 0% | [5]; at 33.0 µM 9% | [5]; [17] 27% | [6]; at 1.2 µM -3% | [6]; at 3.7 µM -4% | [6]; at 11.0 µM -4% | [6]; at 33.0 µM 28% | [7]; [16] 0% | [7]; [17] 5% | [7]; at 50.0 µM 19.9% | [8]; at 1.2 µM -2% | [8]; at 3.7 µM -5% | [8]; at 11.0 µM -3% | [8]; at 33.0 µM 20% | [9]; [16] -2% | [9]; [17] 57% | [10]; at 1.2 µM -4% | [10]; at 3.7 µM 0% | [10]; [16] -2% | [10]; at 11.0 µM -4% | [10]; at 33.0 µM 16% | [10]; [17] 45% | [10]; at 50.0 µM 44.2% | [11]; at 1.2 µM -3% | [11]; at 3.7 µM -14% | [11]; at 11.0 µM -4% | [11]; at 33.0 µM 33% | [12]; at 1.2 µM -4% | [12]; at 3.7 µM -3% | [12]; at 11.0 µM -6% | [12]; at 33.0 µM 59% | [13]; [16] -2% | [14]; at 1.2 µM -1% | [14]; at 3.7 µM -1% | [14]; at 11.0 µM -1% | [14]; at 33.0 µM 33%
active: [1]; at 100.0 µM 98% | [2]; at 100.0 µM 98% | [3]; at 100.0 µM 87% | [4]; [17] 91% | [4]; at 100.0 µM 99% | [5]; at 50.0 µM 98.3% | [5]; at 100.0 µM 99% | [6]; at 100.0 µM 99% | [8]; at 100.0 µM 97% | [9]; at 50.0 µM 72.8% | [10]; at 100.0 µM 99% | [11]; at 100.0 µM 99% | [12]; at 100.0 µM 99% | [13]; [17] 74% | [13]; at 50.0 µM 98.3% | [14]; at 100.0 µM 98%

N#C/C(=C1C=C/C(=N/O)c2ccccc2/1)c1ccccc1
inactive: [1]; at 1.2 µM -1% | [1]; at 3.7 µM -1% | [1]; at 11.0 µM 1% | [2]; at 1.2 µM -3% | [2]; at 3.7 µM -4% | [2]; at 11.0 µM -6% | [2]; at 33.0 µM 53% | [2]; at 100.0 µM 56% | [3]; at 1.2 µM 7% | [3]; at 3.7 µM 13% | [3]; at 11.0 µM 16% | [3]; at 33.0 µM 36% | [3]; at 100.0 µM 35% | [4]; at 1.2 µM 2% | [4]; at 3.7 µM 1% | [4]; [16] 47% | [4]; at 11.0 µM 4% | [5]; at 1.2 µM -3% | [5]; at 3.7 µM -8% | [5]; [16] 24% | [5]; at 11.0 µM -8% | [5]; at 33.0 µM 52% | [5]; at 100.0 µM 49% | [6]; at 1.2 µM -3% | [6]; at 3.7 µM -6% | [6]; at 11.0 µM -3% | [6]; at 33.0 µM 55% | [7]; [16] 60% | [8]; at 1.2 µM -5% | [8]; at 3.7 µM -6% | [8]; at 11.0 µM -6% | [8]; at 33.0 µM 49% | [8]; at 100.0 µM 62% | [10]; at 1.2 µM -6% | [10]; at 3.7 µM -10% | [10]; [16] 49% | [10]; at 11.0 µM -8% | [10]; at 33.0 µM 42% | [10]; at 100.0 µM 50% | [11]; at 1.2 µM -4% | [11]; at 3.7 µM -5% | [11]; at 11.0 µM -4% | [11]; at 33.0 µM 49% | [11]; at 100.0 µM 36% | [15]; at 1.2 µM -1% | [15]; at 3.7 µM -2% | [15]; at 11.0 µM 1% | [15]; at 100.0 µM 57% | [12]; at 1.2 µM -2% | [12]; at 3.7 µM -2% | [12]; at 11.0 µM 1% | [12]; at 100.0 µM 66% | [13]; [16] 49% | [14]; at 1.2 µM -1% | [14]; at 3.7 µM 3% | [14]; at 11.0 µM -1%
active: [1]; at 33.0 µM 84% | [1]; at 100.0 µM 71% | [4]; at 33.0 µM 92% | [4]; [17] 97% | [4]; at 50.0 µM 96.6% | [4]; at 100.0 µM 87% | [5]; [17] 97% | [5]; at 50.0 µM 98% | [6]; at 100.0 µM 71% | [7]; [17] 97% | [7]; at 50.0 µM 96.6% | [10]; [17] 95% | [10]; at 50.0 µM 97.7% | [15]; at 33.0 µM 73% | [12]; at 33.0 µM 95% | [13]; [17] 96% | [13]; at 50.0 µM 91.5% | [14]; at 33.0 µM 88% | [14]; at 100.0 µM 80%
